Nrf2 inh: Nrf2 qHTS screen for inhibitors | A549 ARE-Fluc reporter, luciferase luminescence, 18-24 h | AID 504444, 2011 | Potency, µM (highest dose often 46 µM), for inactives: at the highest dose activity change, negative = inhibition, most hits filed as inhibitors | actives 2.1% (n = 360,000); further: potency means the concentration at half of the fitted maximal effect; on the % scale 0 is the no-effect control and ±100 the full control effect; nearly all actives have a fitted effect of over 60% in size
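Reporter: ARE-Fluc in A549. Exposure: 18-24 h, 37 °C, 5% CO2, 5% FBS OPTI-MEM. Readouts: fluorescent cytotoxicity (CellTiter-Fluor), then luminescent Nrf2 signal after BugLite.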
LDHA block: qHTS assay for inhibitors of human lactate dehydrogenase. L-lactate dehydrogenase A chain (Homo sapiens), P00338. purified LDHA, NADH/diaphorase-resazurin fluorescence; hits give low values. activity change, % (values are at about 110 or 230 µM). actives 0.15% (n = 480,000); in the data active means activity change below about -30%; inconclusive means mostly about -25% to -30%;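 further: plate controls were DMSO wells for no effect and wells without enzyme for full effect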
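Human LDH5 (2 nM) was incubated with 0.06 mM NADH and 0.2 mM pyruvate for 5 min at room temperature in Tris pH 7.4. Remaining NADH was coupled through diaphorase/resazurin, and resorufin fluorescence was read at 0 and 20 min.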
A549 viability: Nrf2 qHTS screen for inhibitors: counterscreen for cytotoxicity | A549 ARE-Fluc cells, CellTiter-Fluor viability, 18-24 h | Potency, µM (top dose mostly 46 µM), for inactives: at the top dose activity change, negative = cytotoxicity, actives largely listed as inhibitors | actives 0.16% (n = 390,000) | AID 504648, 2011; further: potency means the concentration at half of the fitted maximal effect; on the % scale 0 is the no-effect control and ±100 the full control effect
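A549 ARE_Fluc cells in 5% FBS OPTI-MEM were exposed to compounds in concentration-response for 18-24 h at 37 deg C. Viability was read by CellTiter-Fluor fluorescence (Ex 405/Em 525) after 30 min, before the luciferase read.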
ERG-DNA inh: qHTS for Small Molecule Inhibitors of the ERG Ets/DNA interaction | Transcriptional regulator ERG (Homo sapiens), P11308 | fluorescence polarization, His-ERG Ets domain / labelled DNA | Potency, µM (doses to about 76.9 µM), for inactives: at the highest dose FP activity, negative = inhibition, most hits filed as inhibitors | actives 0.028% (n = 370,000) | AID 624246, 2012; active means well fitted inhibition curve with a large enough effect in the polarisation, with a control signal flat; inconclusive means small, poorly fitted or top-dose-only effect, or effect the other way, or a change in a side signal; inactive means no such curve, though single readings can be large or run the other way; the % refers to the polarisation;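 further: polarization taken with two DNA probes labelled with fluorescein and Texas red; potency means the concentration at half of the fitted maximal effect; % of control where 0% means no effect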
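His-tagged ERG Ets domain (1 uM in the protein solution; 300mM KCl, 50mM Tris-HCl, 1mM EDTA, 1mM DTT, pH 7.5) received compound, then a probe mix of 5 nM fluorescein-DNA and 100nM Texas-615-DNA. Fluorescence polarization was read for both dyes.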
Nrf2 activator: qHTS of Nrf2 Activators | AREc32 ARE-luciferase reporter (MCF7-derived line), luminescence, 24 h | Potency, µM (doses to about 46.1 µM), inactives show top-dose activation, most hits filed as activators | actives 0.31% (n = 410,000); further: potency means the concentration at half of the fitted maximal effect; % of control where 0% means no effect; nearly all actives have a fitted effect of over 65% in size
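Each well held 1000 AREc32 cells, which were incubated with compound for 24 hr at 37 deg C after overnight attachment, and ARE reporter activity was quantified by firefly luciferase luminescence.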
ALOX12 inh: Primary qHTS assay for inhibitors of human arachidonate 12S-lipoxygenase (ALOX12): Round 2; AID 1671190, 2021; purified 12hLO, xylenol orange hydroperoxide absorbance; Polyunsaturated fatty acid lipoxygenase ALOX12 (Homo sapiens), P18054; Potency, µM (series often up to 108 µM), for the others: at the highest dose activity change, negative = inhibition, most hits filed as inhibitors; actives 1.1% (n = 580,000); further: potency means the concentration at half of the fitted maximal effect; on the % scale 0 is the no-effect control and ±100 the full control effect
Target sequence (P18054 whole entry, looked up): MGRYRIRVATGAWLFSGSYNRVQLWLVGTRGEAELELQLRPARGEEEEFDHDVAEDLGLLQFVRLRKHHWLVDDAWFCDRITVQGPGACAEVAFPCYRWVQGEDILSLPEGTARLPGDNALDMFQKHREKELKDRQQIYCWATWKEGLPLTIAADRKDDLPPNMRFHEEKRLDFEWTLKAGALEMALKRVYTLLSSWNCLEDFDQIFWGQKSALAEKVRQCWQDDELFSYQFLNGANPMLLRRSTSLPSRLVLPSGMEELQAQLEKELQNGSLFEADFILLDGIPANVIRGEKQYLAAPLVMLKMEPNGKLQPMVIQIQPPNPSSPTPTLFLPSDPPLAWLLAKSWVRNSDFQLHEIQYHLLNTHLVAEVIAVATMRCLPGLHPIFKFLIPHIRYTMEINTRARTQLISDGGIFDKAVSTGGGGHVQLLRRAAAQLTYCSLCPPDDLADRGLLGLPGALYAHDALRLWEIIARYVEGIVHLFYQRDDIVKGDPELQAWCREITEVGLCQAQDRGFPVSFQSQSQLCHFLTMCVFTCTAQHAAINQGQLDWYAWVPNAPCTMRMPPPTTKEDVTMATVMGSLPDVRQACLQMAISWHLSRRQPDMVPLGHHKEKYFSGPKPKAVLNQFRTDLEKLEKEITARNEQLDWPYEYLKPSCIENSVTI
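Purified human 12hLO (150 nM final) in 25 mM Hepes, 0.01% Triton X-100, pH 7.0 was preincubated 15 min at room temperature with compound. Then 40 uM arachidonic acid was added, 30 min. Hydroperoxide was read by Fe-XO absorbance ratio 573/405 nm.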
* marks the source's active call; other numbers are inactive results; ? = inconclusive; . = not tested or not shown. The list is not random: actives were taken first. Their share in the collection is about 2.7%. Unless noted, the call rests on the fitted dose curve; in most records, active means well fitted curve in the direction sought with a large enough effect; inconclusive means small, poorly fitted or top-dose-only effect, or another doubt; inactive means no such curve, though single readings can be large; an effect the other way counts as inactive or inconclusive.

SMILES | Nrf2 inh | LDHA block | A549 viability | ERG-DNA inh | Nrf2 activator | ALOX12 inh
CC(=NNC(=S)N1CCCC1)c1ccccn1 | . | 2 | . | . | ? | 18µM*
Cc1c(Cl)cccc1NC(=O)CCC(=O)N/N=C/c1ccc[nH]1 | 18µM* | 1 | ? | 5% | 0% | -14%
NC1=C(Br)C(=O)c2ncccc2C1=O | 10µM* | 41 | 16µM* | -9% | -2% | ?
COc1ccc(OC)c(NC(=O)Cc2c(C)n(C(=O)c3ccc(Cl)cc3)c3ccc(OC)cc23)c1 | 23µM* | -2 | -12% | 4% | -1% | ?
O=C(NC(=S)Nc1ccccc1O)c1ccc(-c2ccc(Cl)cc2)o1 | ? | 0 | 2% | -2% | 12% | ?
CCc1ccc(-c2nc(CSCC(=O)N3CCN(c4ccccn4)CC3)c(C)o2)cc1 | 16µM* | -4 | ? | -1% | -1% | 0%
C[C@H]1CC(=O)[C@@]23COC4OC(c5ccoc5)CC41[C@@H]2CCCC31CO1 (some centres not stated) | . | 0 | . | . | . | -1%
O=C(O)c1cc2ccccc2c(Cc2c(O)c(C(=O)O)cc3ccccc23)c1O | . | 14 | . | . | . | 13µM*
Cc1cc2c(s1)c1cnn(Cc3ccc(S(C)(=O)=O)cc3)c(=O)c1n2C | 21µM* | -2 | -14% | . | . | .
CCN(CCC(=O)Nc1cc(OC)cc(OC)c1)Cc1ccccc1 | 8% | 9 | 1% | 3% | 3% | -19%
COc1ccc(Nc2nc3nonc3nc2N2CCCCC2)cc1 | 26µM* | -3 | -10% | 8% | 4% | 0%
COc1ccc(NS(=O)(=O)c2cc(NC(=O)CCSc3ccccc3)ccc2OC)cc1 | ? | 0 | -7% | -3% | 2% | 1%
CN(C)S(=O)(=O)c1ccc(Cl)c(NC(=O)CSc2nc3c(cc2C#N)C(=O)CCC3)c1 | 15µM* | -2 | -12% | -7% | -1% | -10%
Cc1cc(C)c2nc(NC(=O)c3ccc([N+](=O)[O-])o3)sc2c1 | 5% | -7 | -14% | 3% | ? | 5%
O=C(NCc1ccc2c(c1)OCO2)c1ccccc1 | 9% | 1 | 6% | 0% | 1% | -17%
O=C(c1ccncc1)N1CCN(C2CCCCC2)CC1 | 6% | -17 | 14% | -3% | 0% | ?
N#Cc1cccc(C(=O)Nc2ccc(Cl)cc2C(F)(F)F)c1 | . | -1 | . | . | . | 40%
COC(=O)C1=C(C)NC(=O)CC1C(=O)Nc1cc(Cl)ccc1C (configuration not stated) | . | -22 | . | . | . | ?
CCCCn1nc(C(=O)Nc2ccc3nc(N4CCOCC4)sc3c2)c2ccccc2c1=O | . | 4 | . | . | . | ?
Cc1ccc(S(=O)(=O)Nc2ccc(Nc3nccn4c(-c5ccc6ccccc6c5)cnc34)cc2)cc1 | . | -87* | . | . | 8% | ?
Cc1nc(SCc2ccccc2Cl)c(C#N)c(C)c1C | -3% | -1 | 15% | -4% | -1% | -8%
S=C(NC1CCCCC1)NN(c1ccccc1)c1ccccc1 | -18% | -7 | 16% | 2% | 0% | 40µM*
O=C(CSc1nc2ccccc2n1Cc1ccccc1)N/N=C/c1ccco1 | 8.2µM* | -5 | -18% | -4% | ? | 0%
Cc1sc(N)nc1-c1ccc(NC(=O)C(C)C)cc1 | . | 11 | . | . | . | ?

High-throughput results: PubChem, National Center for Advancing Translational Sciences (NCATS)
